Hit rate of the full screen: of about 190,000 compounds, about 4,100 (2.2%) were called active. This is one part of a sample in which actives are shown more often than they occur. Values without a mark were called inactive.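 How the source made its calls: active means thallium flux slope and its plate-corrected score both differing from the plate sample mean at a set confidence after two filtering rounds, in either direction; inactive means the rest.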
These molecules were tested against Solute carrier family 12 member 5 (Homo sapiens) (UniProt Q9H2X9) (assay: modulation of human KCC2 ion transport – cell-based, HEK293 KCC2, FluoZin-2 fluorescence, MLSMR, primary screen (AID 1456;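 further: slope of fluorescence scaled to starting intensity during 10 to 20 s after thallium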)). Settings: KCC2 cells, thallium flux FluoZin-2 fluorescence; at 10 µM.
Sequence of Solute carrier family 12 member 5 (Homo sapiens) (Q9H2X9 whole entry, looked up): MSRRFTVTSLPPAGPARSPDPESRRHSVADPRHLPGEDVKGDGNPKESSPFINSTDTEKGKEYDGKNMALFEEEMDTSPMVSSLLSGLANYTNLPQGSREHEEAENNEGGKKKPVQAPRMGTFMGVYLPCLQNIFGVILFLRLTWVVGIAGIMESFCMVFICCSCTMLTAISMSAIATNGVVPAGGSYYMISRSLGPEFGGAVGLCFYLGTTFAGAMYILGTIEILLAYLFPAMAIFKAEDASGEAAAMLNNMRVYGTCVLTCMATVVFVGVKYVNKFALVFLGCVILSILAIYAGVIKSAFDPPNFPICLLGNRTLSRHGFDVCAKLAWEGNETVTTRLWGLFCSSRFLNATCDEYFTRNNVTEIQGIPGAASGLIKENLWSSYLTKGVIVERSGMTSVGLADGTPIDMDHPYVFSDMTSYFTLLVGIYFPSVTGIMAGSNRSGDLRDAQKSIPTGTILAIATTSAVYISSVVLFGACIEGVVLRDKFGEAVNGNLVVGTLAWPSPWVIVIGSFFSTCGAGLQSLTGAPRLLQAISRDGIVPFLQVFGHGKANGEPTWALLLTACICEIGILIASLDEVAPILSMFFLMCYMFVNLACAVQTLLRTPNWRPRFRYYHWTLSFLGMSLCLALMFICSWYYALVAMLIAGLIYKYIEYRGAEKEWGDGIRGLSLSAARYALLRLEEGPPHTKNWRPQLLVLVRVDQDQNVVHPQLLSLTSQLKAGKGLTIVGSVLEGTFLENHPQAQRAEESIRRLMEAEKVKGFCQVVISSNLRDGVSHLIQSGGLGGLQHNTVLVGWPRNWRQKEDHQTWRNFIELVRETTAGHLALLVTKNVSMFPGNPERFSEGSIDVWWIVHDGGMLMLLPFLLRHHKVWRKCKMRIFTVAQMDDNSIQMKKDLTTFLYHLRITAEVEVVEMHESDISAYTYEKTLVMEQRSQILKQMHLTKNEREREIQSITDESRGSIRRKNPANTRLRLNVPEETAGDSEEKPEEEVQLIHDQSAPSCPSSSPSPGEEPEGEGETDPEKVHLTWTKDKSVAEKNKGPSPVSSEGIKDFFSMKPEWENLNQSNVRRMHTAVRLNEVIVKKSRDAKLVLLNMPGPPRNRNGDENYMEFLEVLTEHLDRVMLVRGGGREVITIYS
`O=C(CSc1nnnn1-c1ccc(O)cc1)c1ccc(F)cc1` showed a B-score of Tl+ flux slope (higher = more flux/activation; lower = inhibition) of -0.119. `Cc1nc2ccccc2cc1C(=O)N/N=C/c1ccc([N+](=O)[O-])cc1` was tested, and the B-score of Tl+ flux slope (higher = more flux/activation; lower = inhibition) was -1.83. Molecule `CCN1CCN(C(=O)CCN2C(=O)c3ccccc3C2=O)CC1` has a B-score of Tl+ flux slope (higher = more flux/activation; lower = inhibition) of 0.322. With `O=S(=O)(NCc1ccco1)c1cnc(Cl)c(Cl)c1` the B-score of Tl+ flux slope (higher = more flux/activation; lower = inhibition) was -2.3. `C/C=C(\C)C(=O)N1CC2(CC(c3cccc(NC(=O)CCCCC)c3)=NO2)C[C@@H]1C(N)=O` (some centres undefined) showed a B-score of Tl+ flux slope (higher = more flux/activation; lower = inhibition) of -0.00449. In the case of `C/C(Cc1ccccc1)=N\NC(=O)CNC(=O)c1ccccc1Cl`, the B-score of Tl+ flux slope (higher = more flux/activation; lower = inhibition) is reported as -0.103. `Cc1cccc(NC(=S)Nc2ccc(Br)cc2)c1` showed a B-score of Tl+ flux slope (higher = more flux/activation; lower = inhibition) of 0.311. In the case of `Cc1ccc2c(C)c(C(=O)N3CCC(N4CCC(C(=O)NC5CC5)CC4)CC3)oc2c1`, the B-score of Tl+ flux slope (higher = more flux/activation; lower = inhibition) is reported as -1.04. Molecule `Cc1ccc(/C=N/NC(=O)CN2CCN(Cc3ccccc3)CC2)s1` has a B-score of Tl+ flux slope (higher = more flux/activation; lower = inhibition) of 0.187. For `C=CCn1c(=S)[nH]c2nc3c(cc2c1=O)COC(C)(C)C3`, the B-score of Tl+ flux slope (higher = more flux/activation; lower = inhibition) was 3.61 (active). Molecule `CC1CCCN(S(=O)(=O)c2ccc(C(=O)Nc3nnc(-c4ccncc4)o3)cc2)C1` (centres undefined) has a B-score of Tl+ flux slope (higher = more flux/activation; lower = inhibition) of -0.0172. For `CC(C)c1ccc(NC(=S)NNc2ccc(Cl)c(C(=O)O)c2)cc1`, the B-score of Tl+ flux slope (higher = more flux/activation; lower = inhibition) was 0.393. Molecule `Cc1nc2ccccc2n1CC(=O)N/N=C/c1cccnc1` has a B-score of Tl+ flux slope (higher = more flux/activation; lower = inhibition) of 0.307. In the case of `CCCCn1c(=S)[nH]c2ncccc2c1=O`, the B-score of Tl+ flux slope (higher = more flux/activation; lower = inhibition) is reported as 49.5 (active). In the case of `O=C(NCc1ccccc1)c1ccc(S(=O)(=O)Nc2cccc(C(F)(F)F)c2)cc1`, the B-score of Tl+ flux slope (higher = more flux/activation; lower = inhibition) is reported as -1.11. `CCOC(=O)C1CCN(CCC(=O)Nc2cccc(C)c2)CC1` showed a B-score of Tl+ flux slope (higher = more flux/activation; lower = inhibition) of 0.406. Molecule `c1ccc(Nc2n[nH]nc2-c2ccccc2)cc1` has a B-score of Tl+ flux slope (higher = more flux/activation; lower = inhibition) of -0.551. In the case of `O=C(CSCc1ccccc1)N1CCc2ccccc21`, the B-score of Tl+ flux slope (higher = more flux/activation; lower = inhibition) is reported as -2.43 (active). Work on `C=CCNC(=S)NNC(=O)c1cc(Cl)ccc1OC` yielded a B-score of Tl+ flux slope (higher = more flux/activation; lower = inhibition) of -0.352. In the case of `O=C(O)CCCCCCCCCC[n+]1ccccc1`, the B-score of Tl+ flux slope (higher = more flux/activation; lower = inhibition) is reported as 0.183. `COc1cc(C(F)(F)F)c(C(=O)N(C)c2ccc(Cl)cc2)cn1` was tested, and the B-score of Tl+ flux slope (higher = more flux/activation; lower = inhibition) was 0.047. Work on `N#Cc1c2c(c(-c3ccccc3)[nH]c1=O)CCCC2` yielded a B-score of Tl+ flux slope (higher = more flux/activation; lower = inhibition) of -0.0377. In the case of `Cc1onc(-c2ccccc2)c1C(=O)N1CCOCC1`, the B-score of Tl+ flux slope (higher = more flux/activation; lower = inhibition) is reported as 0.00257. Molecule `O=C(N/N=C1\CCSC1)c1cc(Cl)ccc1O` has a B-score of Tl+ flux slope (higher = more flux/activation; lower = inhibition) of 0.11. `Cc1nnc(SC(C(=O)c2ccccc2)c2ccccc2)[nH]c1=O` (centres undefined) was tested, and the B-score of Tl+ flux slope (higher = more flux/activation; lower = inhibition) was -0.235. `Cc1ccccc1-c1nc(C#N)c(NCc2ccco2)o1` showed a B-score of Tl+ flux slope (higher = more flux/activation; lower = inhibition) of -0.237. For `CCCCOc1ccc(CON(C(C)=O)C(C)=O)cc1Cl`, the B-score of Tl+ flux slope (higher = more flux/activation; lower = inhibition) was 0.181. With `COC(=O)Cn1c(O)c(N=NC(=O)OC)c2ccccc21` the B-score of Tl+ flux slope (higher = more flux/activation; lower = inhibition) was 1.85. In the case of `c1cncc(-c2nnc3n2C2(CCCCC2)Cc2ccccc2-3)c1`, the B-score of Tl+ flux slope (higher = more flux/activation; lower = inhibition) is reported as 4.46 (active). For `O=C(C1CCN(c2nnc(-n3cccc3)s2)CC1)N1CCc2ccccc2C1`, the B-score of Tl+ flux slope (higher = more flux/activation; lower = inhibition) was -3.67 (active). With `N#Cc1ccc(C(=O)Nc2nc(-c3cccs3)c(C(=O)C(F)(F)F)s2)cc1` the B-score of Tl+ flux slope (higher = more flux/activation; lower = inhibition) was -2.57 (active). Work on `COc1ccnc(Oc2ccccc2)c1-c1ncn[nH]1` yielded a B-score of Tl+ flux slope (higher = more flux/activation; lower = inhibition) of 0.306. In the case of `COCCCn1c(-c2cccs2)nc2nc3ccccc3nc21`, the B-score of Tl+ flux slope (higher = more flux/activation; lower = inhibition) is reported as 0.0602. In the case of `O=C(Nc1nnc(C2COc3ccccc3O2)o1)c1ccc(F)cc1` (centres undefined), the B-score of Tl+ flux slope (higher = more flux/activation; lower = inhibition) is reported as 15 (active). For `S=c1[nH]nc(-c2ccccc2)n1/N=C/c1c[nH]c2ccccc12`, the B-score of Tl+ flux slope (higher = more flux/activation; lower = inhibition) was 0.491. With `O=C(NCc1ccco1)C1CCCN1S(=O)(=O)c1ccccc1C(F)(F)F` (centres undefined) the B-score of Tl+ flux slope (higher = more flux/activation; lower = inhibition) was 0.797. Work on `CC(=O)c1ccc(S(=O)(=O)Nc2ccc(C(=O)NCC(c3ccccc3)N(C)C)cc2)cc1` (centres undefined) yielded a B-score of Tl+ flux slope (higher = more flux/activation; lower = inhibition) of 0.133. Work on `NCC(=O)c1cccc2ccc[n+]([O-])c12` yielded a B-score of Tl+ flux slope (higher = more flux/activation; lower = inhibition) of 1.34. `CCC(C)N1C(=S)SC(C)(C)C1N(O)C(=O)NC1CCCCC1` (centres undefined) gave a B-score of Tl+ flux slope (higher = more flux/activation; lower = inhibition) of 0.793. `Nc1ccc(N=Nc2ccccc2Cl)c(N)n1` gave a B-score of Tl+ flux slope (higher = more flux/activation; lower = inhibition) of -0.811. With `COc1ccc(C(=O)NC(=S)NNC(=O)c2c(-c3ccccc3)noc2C)cc1` the B-score of Tl+ flux slope (higher = more flux/activation; lower = inhibition) was 11.1 (active). For `CCC(C)Cn1c(O)cc2nn(-c3nc4ccccc4s3)c(=O)c-2c1C` (centres undefined), the B-score of Tl+ flux slope (higher = more flux/activation; lower = inhibition) was 5.85 (active). `CCn1c(=S)[nH]c2sc3c(c2c1=O)CCCCC3` was tested, and the B-score of Tl+ flux slope (higher = more flux/activation; lower = inhibition) was 75.1 (active). `Cc1cccc(N=Nc2c(C)[nH]n(-c3ccccc3)c2=O)c1` showed a B-score of Tl+ flux slope (higher = more flux/activation; lower = inhibition) of 0.0317. In the case of `O=C(CSc1ccc(-c2ccco2)nn1)NCc1ccc2c(c1)OCO2`, the B-score of Tl+ flux slope (higher = more flux/activation; lower = inhibition) is reported as -0.85. In the case of `O=C(NC1(C(F)(F)F)NC(=O)N(C2CCCCC2)C1=O)c1ccco1` (centres undefined), the B-score of Tl+ flux slope (higher = more flux/activation; lower = inhibition) is reported as 0.89. In the case of `CCC1(C)Cc2c(sc3nc(SC)[nH]c(=O)c23)CO1` (centres undefined), the B-score of Tl+ flux slope (higher = more flux/activation; lower = inhibition) is reported as 0.823. For `O=C(CCl)Nc1cccc(CP(=O)(c2ccccc2)c2ccccc2)c1`, the B-score of Tl+ flux slope (higher = more flux/activation; lower = inhibition) was -0.0445. For `S=c1ccc2ccccc2[nH]1`, the B-score of Tl+ flux slope (higher = more flux/activation; lower = inhibition) was 29.1 (active). With `CCOC(=O)c1c(NC(=S)NC)sc2c1CCCC2` the B-score of Tl+ flux slope (higher = more flux/activation; lower = inhibition) was 118 (active). `CC(C)OP(=O)(OC(C)C)C(Nc1ccccc1)c1cccc([N+](=O)[O-])c1` (centres undefined) gave a B-score of Tl+ flux slope (higher = more flux/activation; lower = inhibition) of -1.5. With `Cc1cc(NC(=O)OC(C)C)ccc1-c1ccc(NC(=O)OC(C)C)cc1C` the B-score of Tl+ flux slope (higher = more flux/activation; lower = inhibition) was -0.761. `Oc1ccc(-c2nnc(Nc3ccccc3)c3ccccc23)cc1` showed a B-score of Tl+ flux slope (higher = more flux/activation; lower = inhibition) of -3.93. `CCn1c(Cc2cccs2)nnc1SCC(=O)c1ccc(C)cc1` showed a B-score of Tl+ flux slope (higher = more flux/activation; lower = inhibition) of -1.23. `Cc1ccc(N2C(=O)C(CC(=O)Nc3cccc(F)c3)N(CCc3ccncc3)C2=O)cc1` (centres undefined) showed a B-score of Tl+ flux slope (higher = more flux/activation; lower = inhibition) of 1.48. `COc1cc(SC#N)ccc1N=Cc1c(C)[nH]n(-c2ccc(C)cc2)c1=O` was tested, and the B-score of Tl+ flux slope (higher = more flux/activation; lower = inhibition) was 0.0406. Molecule `Fc1ccc(Nc2nnns2)cc1` has a B-score of Tl+ flux slope (higher = more flux/activation; lower = inhibition) of -0.138. With `COc1ccc(/C=C(/CC(=O)Nc2ccc(C)cc2)c2nc3ccccc3s2)cc1` the B-score of Tl+ flux slope (higher = more flux/activation; lower = inhibition) was -0.666. With `CCc1nc(NCCO)c(C#N)c2c1CCCC2` the B-score of Tl+ flux slope (higher = more flux/activation; lower = inhibition) was -0.68. For `CC(=O)c1sc(NC(=O)c2ccc(C)cc2)nc1C`, the B-score of Tl+ flux slope (higher = more flux/activation; lower = inhibition) was 0.0252. Work on `Cn1c(=O)c2c(nc(NCc3ccccc3)n2CC(N)=O)n(C)c1=O` yielded a B-score of Tl+ flux slope (higher = more flux/activation; lower = inhibition) of 0.178. `NS(=O)(=O)c1ccc(NS(=O)(=O)/C=C/c2ccccc2)cc1` showed a B-score of Tl+ flux slope (higher = more flux/activation; lower = inhibition) of 0.851. Molecule `Cc1ccc(-c2nc3ccccc3[nH]c2=O)cc1` has a B-score of Tl+ flux slope (higher = more flux/activation; lower = inhibition) of 0.871. `CCc1ccc(NC(=O)N[C@H](C(=O)O)C(C)CC)cc1` (some centres undefined) was tested, and the B-score of Tl+ flux slope (higher = more flux/activation; lower = inhibition) was 1.5.

Source: PubChem BioAssay AID1456 (Vanderbilt High Throughput Screening Facility, 2008)
